Source: PubChem BioAssay (National Center for Advancing Translational Sciences (NCATS))
Sampled rows, rich in hits. Any-hit rate of the full collection: about 4.2%.
ALOX12 inh: Primary qHTS assay for inhibitors of human arachidonate 12S-lipoxygenase (ALOX12): Round 2. 580,000 tested, 1.1% active. purified 12hLO, xylenol orange hydroperoxide absorbance. Potency, µM (doses to about 108 µM), usual class: inhibitors. AID 1671190, 2021
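Purified human 12hLO at 150 nM in 25 mM Hepes, 0.01% Triton X-100, pH 7.0, preincubated 15 min at room temperature with compound. Reaction started with 40 uM arachidonic acid, 30 min at room temperature. Hydroperoxide measured by Fe-xylenol orange, 573/405 nm absorbance ratio.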
Sfp inh: qHTS Assay for Inhibitors of Bacillus subtilis Sfp phosphopantetheinyl transferase (PPTase) | Biochemical Sfp PPTase activity, qHTS | Potency, µM, most hits filed as inhibitors | 310,000 tested, 3.5% active | AID 1490, 2009;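 note: the enzyme is Sfp with the accession as filed and its product quenches rhodamine fluorescence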
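Fluorescence-quenching assay: 15 nM Sfp-PPTase preincubated 15 min at room temperature with compound, then 5 uM rhodamine-CoA and 12.5 uM BHQ-2-labelled YbbR peptide added. Fluorescence (ex 525/em 598 nm) read at start and after 30 min; difference gives rate.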
PLK1 PBD inh: qHTS for Inhibitors of PLK1-PDB (polo-like kinase 1 - polo-box domain): Primary Screen; 360,000 tested, 2.8% active; Potency, µM, usual class: inhibitors; Plk1 PBD binding of FITC phosphopeptide, fluorescence polarization; AID 720504, 2013; Serine/threonine-protein kinase PLK1 (Homo sapiens), P53350; note: series mostly up to about 57 µM; nearly all actives have a fitted effect of over 65% in size
VDR inhibitor: Inhibitors of the vitamin D receptor (VDR): qHTS | AID 504847, 2011 | 400,000 tested, 0.93% active | VDR-SRC2-3 peptide fluorescence polarization, 2 h | Vitamin D3 receptor (Homo sapiens), P11473 | Potency, µM, hits mostly inhibitors
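FP read-out; VDR + SRC2-3 coactivator peptide; 23 nl compound by pintool; 2 h RT incubation; reagents held at 4 deg C, protected from light.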
Large screens that a line does not name were inactive. Calls come from the whole dose curve; as a rule, active = well fitted curve in the direction sought with a large enough effect; inconclusive = small, poorly fitted or top-dose-only effect, or another doubt; inactive = no such curve, though single readings can be large; an effect the other way counts as inactive or inconclusive.

CCOc1ccc(CNC(=O)c2ccc3c(c2)nc2n3CCCCC2)cc1	none (no result: Sfp inh, PLK1 PBD inh)
Cc1ccc(NC(=O)C2CCCN(C(=O)c3cnn(-c4ccccc4)c3-n3cccc3)C2)cc1 (configuration not stated)	ALOX12 inh inconclusive (no result: Sfp inh, PLK1 PBD inh)
Cc1ccc(-c2csc3nc4ccc(C(=O)NCCO)cc4c(=O)n23)cc1	none
Cn1c(=O)[nH]c(=O)c2c1nc(SCC(O)CCl)n2Cc1ccccc1 (configuration not stated)	Sfp inh 40µM
COc1ccc(C(=O)NCCc2cn3ccccc3n2)cc1	PLK1 PBD inh 30µM, VDR inhibitor inconclusive
Cn1c(=O)c([N+](=O)[O-])c(-n2cnc3ccccc32)c2ccccc21	ALOX12 inh inconclusive, Sfp inh inconclusive, VDR inhibitor 20µM
O=[N+]([O-])c1cccc(/C=N/NC2=NCCCCC2)c1	none
COc1ccc(Cn2c(O)c(C=Nc3ccccc3C(=O)O)c3ccccc3c2=O)cc1	PLK1 PBD inh inconclusive
CN(C)CCNC(=O)/C(=C/c1ccc(-c2ccc(Cl)cc2Cl)o1)NC(=O)c1ccccc1	ALOX12 inh 45µM, Sfp inh 40µM
C/C(=N\NC(N)=S)c1ccc(-n2ccnc2)cc1	Sfp inh 79µM
C=CCN1C(=O)C2(NC(=O)c3ccccc3N2)c2ccccc21 (configuration not stated)	none
CCCCC(CC)CN=C(N)NC(N)=NCCCCCCN=C(N)NC(N)=NCC(CC)CCCC (configuration not stated)	ALOX12 inh inconclusive, Sfp inh 14µM, PLK1 PBD inh inconclusive
CC1(C)Cc2cccc(OCC(=O)NCCOc3ccccc3)c2O1	PLK1 PBD inh 21µM, VDR inhibitor inconclusive
COc1cc2c(cc1NC(=O)c1cc(-c3cccnc3)nc3ccc(C)cc13)oc1ccccc12	none
Cc1cc(C)cc(N2C(=O)CN(Cc3ccccc3)C2=S)c1	PLK1 PBD inh 24µM
COCCn1nnnc1C(c1ccc(C)cc1)N1CCN(Cc2ccc3c(c2)OCO3)CC1 (configuration not stated)	PLK1 PBD inh 23.8µM
Oc1c(Br)cc(/C=N/n2c(-c3ccccc3)n[nH]c2=S)cc1Br	ALOX12 inh 22µM, PLK1 PBD inh inconclusive, VDR inhibitor inconclusive
COc1cccc(C=NCCNC(=O)c2nonc2N)c1O	Sfp inh 45µM, VDR inhibitor inconclusive
CCCCCCCCn1ccc(=N)cc1	ALOX12 inh inconclusive
S=c1[nH]cnc2sc(Nc3ccccc3)nc12	ALOX12 inh inconclusive, Sfp inh 2.24µM, VDR inhibitor 70.8µM
O=C(Nc1ccc2nc(-c3ccco3)c(-c3ccco3)nc2c1)N1CCCC1	VDR inhibitor 71µM (no result: ALOX12 inh, Sfp inh, PLK1 PBD inh)
CN(C)S(=O)(=O)c1ccc(=S)[nH]c1	ALOX12 inh inconclusive, Sfp inh inconclusive, PLK1 PBD inh 24µM
O=C(O)c1ccc(Oc2ccccc2)o1	none
CCOC(=O)C1=C(C)NC(=O)CC1C(=O)Nc1cc(Cl)cc(Cl)c1 (configuration not stated)	ALOX12 inh 16µM (no result: Sfp inh, PLK1 PBD inh, VDR inhibitor)
CCc1nnc(NS(=O)(=O)c2ccc(NC(=S)NC(=O)c3ccccc3)cc2)s1	ALOX12 inh 7.94µM
CC(C)N(Cc1ccccc1)C(=O)c1cnc2n(c1=O)CCS2	none
CC(=O)c1c(C)oc2c(Br)cc(NS(=O)(=O)c3ccc(Cl)c(C)c3)cc12	none (no result: Sfp inh, PLK1 PBD inh, VDR inhibitor)
CC1(C(=O)OCC(=O)Nc2nc(-c3ccc(F)c(F)c3)cs2)CC1(Cl)Cl (configuration not stated)	ALOX12 inh 56µM
Cn1c(SCC(=O)c2cc3cc(Cl)ccc3o2)nnc1-c1cccnc1	ALOX12 inh 28.2µM (no result: Sfp inh, PLK1 PBD inh, VDR inhibitor)
CCCn1nnnc1NC(=O)c1cc(Cl)ccc1Cl	PLK1 PBD inh 27µM
CCCc1cc(-c2nc(-c3ccc(Cl)cc3)cs2)ccn1	ALOX12 inh inconclusive, Sfp inh 39.8µM
CCOC(=O)c1ccc(NC(=O)CSc2nnc(COc3ccccc3OC)n2CC)cc1	none
Cc1nc(SCc2cccc(F)c2)c2oc3ccccc3c2n1	Sfp inh 40µM
CCSc1nnc(NC(=O)C2C3CCC(C3)C2C(=O)O)s1 (configuration not stated)	none
Fc1ccc(CN2CCCCCCC2)c(F)c1	ALOX12 inh 0.45µM
